# Records with an inconclusive call do not appear. Values without a mark were called inactive. Calls follow the shape of the dose curve; as a rule, active = well fitted inhibition curve with a large enough effect; inconclusive = small, poorly fitted or top-dose-only effect; inactive = flat fitted curve, though single readings scatter.
# Assay: qHTS to identify inhibitors of the type 1 interferon - major histocompatibility complex class I in skeletal muscle: primary screen against the NCATS Pharmaceutical Collection (AID 1347407);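 also: luminescence of HiBiT knocked into endogenous HLA-B as interferon-induced MHC class I level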
# Conditions: human skeletal muscle cells, IFN-b-induced MHC-I HiBiT luminescence, 24 h; series mostly up to 45.9 µM; activity change, negative = inhibition: at the top concentration
# Summary of the method: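 Compounds […] were added to CRISPR-engineered HLA-B-HiBiT C25cl48 human myoblasts with 4.0 ng/ml IFN-beta. After 24 hrs at 37 C, cells were lysed and HiBiT luminescence measured.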
# % is scaled to controls: 0 for no effect and ±100 for the full control effect.
row,SMILES,"activity change, negative = inhibition"
1,CNCc1ccccc1,-1.99%
2,CCN(CC)CCOC(=O)C(c1ccccc1)c1ccccc1,-1.76%
3,O=C(/C=C/c1ccc(O)c(O)c1)O[C@@H]1C[C@@](OC(=O)/C=C/c2ccc(O)c(O)c2)(C(=O)O)C[C@@H](O)[C@@H]1O,-21.4%
4,NNC(=O)CP(=O)(c1ccccc1)c1ccccc1,-13.2%
5,O=C(O)c1ccccc1OP(=O)(O)O,3.49%
6,Cc1c(C(=O)NCCO)[n+](=O)c2ccccc2n1[O-],0.187%
7,CC(=O)N[C@@H](CC(C)C)C(=O)O,4.27%
8,CCCOC(=O)c1ccc(N)cc1,-0.696%
9,COc1ccc(C(=O)N2CCN(CC(=O)N3CCOCC3)CC2)cc1,-8.93%
10,C[N+]1(C)CCCC(OC(=O)C(O)(c2ccccc2)c2ccccc2)C1 (configuration not stated),1.31%
11,Cc1cccc(C(=O)O)c1O,2.92%
12,COc1ccc(NS(=O)(=O)c2ccc(N)cc2)nn1,-9.18%
13,CN1C(C)(C)CCCC1(C)C,0.365%
14,O=C1c2cccc(O)c2C(=O)c2c(O)cccc21,-15.9%
15,NC(=O)CCCCC1CCSS1 (configuration not stated),-9.28%
16,CCN(CC)CCc1nc(-c2ccccc2)no1,-5.54%
17,CC(=O)N[C@@H](Cc1ccc(O)cc1)C(=O)O,0.0378%
18,C[C@]1(Cn2ccnn2)[C@H](C(=O)O)N2C(=O)C[C@H]2S1(=O)=O,8.86%
19,O=c1[nH]c(=O)c2ccccc2o1,13.3%

row,SMILES,"activity change, negative = inhibition"
1,CC(=O)N1C[C@H](O)C[C@H]1C(=O)O,18.3%
2,COc1ccc(-c2cc(=O)c3c(O)cc(O[C@@H]4O[C@H](CO[C@@H]5O[C@@H](C)[C@H](O)[C@@H](O)[C@H]5O)[C@@H](O)[C@H](O)[C@H]4O)cc3o2)cc1O,0.97%
3,NNc1nnc(NN)c2ccccc12,-4.08%
4,NS(=O)(=O)c1ccc(NC(=O)CCC(=O)O)cc1,13.1%
5,O=C(NCCCN1CCOCC1)c1ccc(Cl)cc1,-16.4%
6,C[N+](C)(C)CC(O)CC(=O)[O-] (configuration not stated),-9.19%
7,NCC1CCC(C(=O)Oc2ccc(CCC(=O)O)cc2)CC1 (configuration not stated),0.178%
8,CN(C(=O)c1c(O)c2ccccc2n(C)c1=O)c1ccccc1,-6.61%
9,O=c1[nH]cnc2nc[nH]c12,1.7%
10,CN/C(=C\[N+](=O)[O-])NCCSCc1csc(CN(C)C)n1,-4.34%
11,CC(=O)Nc1ccccc1,25.4%
12,CN1C[C@@H]2C[C@H]1CN2c1cc2c(cc1F)c(=O)c(C(=O)O)cn2C1CC1,4.49% [at 19 µM]
13,C[n+]1ccccc1/C=N/O,1.7%
14,O=C1c2ccccc2S(=O)(=O)N1CCCCN1CCN(c2ncccn2)CC1,4.23%
15,CCCCCCCCCCCCCCCCCCO,-3.32%
16,CNc1c2c(nn1C)CCCC2,-4.61%
17,COc1nccnc1NS(=O)(=O)c1ccc(N)cc1,-3.96%
18,COc1ccc(C(=O)NCc2ccc(OCCN(C)C)cc2)cc1OC,-2.29%
